# From PubChem BioAssay (Tox21)
# Records with an inconclusive call do not appear. Where a call stands in place of a potency, no number is given. Active and inactive are the calls of the source. The call rests on the fitted dose curve; in most records, active means well fitted cell-killing curve with a large enough effect in the repeat runs; inconclusive means weak or mixed curves, or effect the other way; inactive means flat fitted curve, though single readings scatter.
# Test: qHTS RealTime-Glo MT Cell Viability Assay in HEK293 cells - 8 hour (AID 1224887); further: nearly all actives have a fitted effect of over 50% in size
# Conditions: RealTime-Glo luminescence; series mostly up to 76.8 µM
# Text: U.S. Tox21 Program National Center for Advancing Translational Sciences [NCATS] NIH Chemical Genomics Center [NCGC] U.S. Environmental Protection Agency [EPA] National Institutes of Environmental Health Sciences [NIEHS] National Toxicology Program [NTP] U.S. Food and Drug Administration [FDA] Tox21 Assay Overview: Measure of cell viability is critical in the cell-base assay. Analysis of cell viability is necessary for the characterization of cell responses to cytotoxic drugs and environmental stress. A RealTime-Glo MT Cell Viability Assay to monitor cell viability in real time of continues cell culture during 40 hours of compound treatment was used to screen Tox21 10K library compounds in Hek293 cells. The RealTime-Glo MT Cell Viability Assay is a nonlytic, homogeneous, bioluminescent method to measure cell viability in real time using a simple, plate-based method. The assay involves adding NanoLuc luciferase and a cell-permeant prosubstrate to cells in culture. Viable cells reduce the proprietary prosubstrate to generate a substrate for NanoLuc luciferase. This substrate diffuses from cells into the surrounding culture medium, where it is rapidly used by the NanoLuc Enzyme to produce a luminescent signal. The signal correlates with the number of viable cells, making the assay well suited for cytotoxicity studies.
# Tox21 Assay Protocol Summary: The mixture of Hek293 cell suspension and reagents were dispensed at 600cells/6 ul/well in 1536-well tissue culture treated black solid bottom plates using a Multidrop dispenser. After the assay plates were incubated at a 37 C/5% CO2 incubator for 5 hours, 23 nL of compounds dissolved in DMSO, positive and negative controls was transferred to the assay plate by a pintool work station. The plates were incubated at 37 C for 40 hours. The luminescence intensity were measured at 0h, 8h, 16h, 24h, 32h and 40h time points using ViewLux plate reader during compound treatment.
# Potency means the concentration at half of the fitted maximal effect.
row,Structure (SMILES),Potency
1,O=C(O)c1cc(Cl)cc(Cl)c1O,inactive
2,O=C(c1ccccc1)c1ccc(O)cc1,inactive
3,CC(C)Cc1ccc(CC(=O)O)cc1,inactive
4,CCCCC(CC)COS(=O)(=O)O (stereo not given),inactive
5,O=c1[nH]c2cc(C(F)(F)F)c(N3CCOCC3)cc2n(CP(=O)(O)O)c1=O,inactive
6,CC(=O)OCC(C)C,inactive
7,O[C@@H](CNC[C@H](O)[C@H]1CCc2cc(F)ccc2O1)[C@@H]1CCc2cc(F)ccc2O1,21.3 µM (active)
8,Nc1ccn([C@H]2CS[C@@H](CO)O2)c(=O)n1,inactive
9,Cc1ccc2c(c1)CCCN2,inactive
10,CN=C(N)NC(=O)Nc1c(C)cccc1C,inactive
11,Cc1ccc(S(=O)(=O)NC(=O)NC2CCCCC2)cc1,inactive
12,C[C@@H]1[C@H](O)[C@@H](C)/C=C/C=C\C=C\C=C\C=C\C=C\C=C\[C@H](O[C@@H]2O[C@H](C)[C@@H](O)[C@H](N)[C@@H]2O)C[C@@H]2O[C@](O)(C[C@@H](O)C[C@@H](O)[C@H](O)CC[C@@H](O)C[C@@H](O)CC(=O)O[C@H]1C)C[C@H](O)[C@H]2C(=O)O (stereo in doubt),inactive
13,CC12CC3CC(C)(C1)CC(N)(C3)C2,inactive
14,O=C(O)CN1C(=O)c2cccc3cccc(c23)C1=O,inactive
15,Cc1cccc2sc(N)nc12,inactive
16,CC(C)N(C)C,inactive
17,C=C(C)C(=O)OCCC(F)(F)C(F)(F)C(F)(F)C(F)(F)C(F)(F)C(F)(F)F,inactive
18,O=C(O)CCCc1c[nH]c2ccccc12,inactive
19,COC(=O)C1=C(C)NC(C)=C(C(=O)OC(C)(C)CN(C)CCC(c2ccccc2)c2ccccc2)C1c1cccc([N+](=O)[O-])c1 (stereo not given),inactive
20,CCCCCCCCCCCCCC(=O)OCC(O)CO (stereo not given),inactive

row,Structure (SMILES),Potency
1,Nc1ccc(F)cc1,inactive
2,CC(C)(O)c1coc(S(=O)(=O)NC(=O)Nc2c3c(cc4c2CCC4)CCC3)c1,inactive
3,CCCC(=O)OC(=O)CCC,inactive
4,O=[N+]([O-])c1ccc2ncccc2c1,inactive
5,COc1ccc(-n2nc(C(F)F)cc2-c2ccc(S(C)=O)cc2)cc1 (stereo not given),inactive
6,CC[C@H]1OC(=O)[C@H](C)[C@@H](O[C@H]2C[C@@](C)(OC)[C@@H](O)[C@H](C)O2)[C@H](C)[C@@H](O[C@@H]2O[C@H](C)C[C@H](N(C)C)[C@H]2O)[C@](C)(O)C[C@@H](C)CN(C)[C@H](C)[C@@H](O)[C@]1(C)O,inactive
7,CCC(C)(C)C(=O)O,inactive
8,O=S(=O)(O)CO,inactive
9,CCNc1nc(N)nc(Cl)n1,inactive
10,BrC(Br)C(Br)Br,inactive
11,CCc1ccc(C)cc1,inactive
12,CNc1c2c(nn1C)CCCC2,inactive
13,Cc1ccc(NC(=O)N(C)C)cc1NC(=O)N(C)C,inactive
14,CS(=O)(=O)c1ccc([C@@H](C[C@H]2CCC(=O)C2)C(=O)Nc2cnccn2)cc1Cl,inactive
15,CCCCCCCCCCCCCOS(=O)(=O)O,inactive
16,CCN(CC)C(=O)N1CCN(C)CC1,inactive
17,CC1C(C)(C)C2=C(C(=O)CCC2)C1(C)C (stereo not given),inactive
18,CC(O)Cn1cnc2c1c(=O)n(C)c(=O)n2C (stereo not given),inactive
19,CC1CCCC(=O)C1=O (stereo not given),inactive
20,COc1cc(S(=O)(=O)Nc2ccccc2)c(OC)cc1N,inactive
